# High-throughput results: PubChem BioAssay, Sanford-Burnham Center for Chemical Genomics
# Sampled rows, rich in hits. Any-hit rate of the full collection: about 3%.
# SENP7 inh: SENP7 protease inhibition; inhibition, % at 5 µM; recombinant SENP7, Z-RLRGG-aminoluciferin luminescence, 40 min; Q9BQF6; AID 434973; actives 1.5% (n = 330,000);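 active = inhibition above about 50% at the single test dose, limit read from the data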;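 note: plate controls were DMSO with enzyme for no effect and no enzyme buffer wells for full effect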
# SENP8 block-1: SENP8 protease inhibition. Q96LD8. purified SENP8, Z-RLRGG-aminoluciferin cleavage, luminescence. AID 2540. inhibition, % at 10 µM. actives 1.2% (n = 330,000); in the data active = inhibition above about 50%
# Target sequence (Q96LD8 whole entry, looked up): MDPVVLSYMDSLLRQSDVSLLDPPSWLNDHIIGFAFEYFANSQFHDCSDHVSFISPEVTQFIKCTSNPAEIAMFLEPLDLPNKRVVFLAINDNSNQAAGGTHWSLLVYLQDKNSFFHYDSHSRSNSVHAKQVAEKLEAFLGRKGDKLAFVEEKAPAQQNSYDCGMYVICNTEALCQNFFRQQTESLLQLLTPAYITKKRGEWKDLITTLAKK
# TRAIL sens C8: caspase-8 TRAIL sensitization | NB7+C8 cells + TRAIL, ATPlite viability luminescence | inhibition (viability loss, TRAIL sensitization), % at 10 µM | actives 1% (n = 360,000) | AID 624354;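 active = compounds causing at least 50% loss of cell viability in the single-dose screen, relative to plate controls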
# PPC-1+TRAIL kill: kills PPC-1 cancer cells in the presence of TRAIL; PPC-1 cells + TRAIL, ATPLite viability luminescence; cell killing (% activity), % at 4 µM or 5 µM; actives 0.41% (n = 220,000); AID 1443;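 active = cell killing above 50% in the first pass at 4 µM, then a duplicate retest at 5 µM averaging 50% or more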;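 note: plate controls were cells with TRAIL plus DMSO for no effect and medium-only wells lacking cells for full effect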
# SENP8 block-2: inhibitors of human SENP8 protease; actives 0.64% (n = 360,000); inhibition, % at 20 µM; AID 602440; recombinant SENP8, Nedd8 substrate fluorescence; in the data active = inhibition mostly above about 40%, no sharp cut-off; inactive = mostly below about 27%
# SENP6 inh: SENP6 protease inhibition. inhibition, % at 10 µM. Q9GZR1. Recombinant SENP6 catalytic domain, aminoluciferin luminescence. actives 1.8% (n = 330,000);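 active = inhibition above about 50% at the single tested dose, limit read from the data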;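 note: plate controls were DMSO wells with enzyme for no effect and DMSO wells lacking enzyme for full effect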
# SENP8 conf: human SENP8 inhibition, confirmed | AID 488912 | actives 40% (n = 6,200) | Recombinant SENP8, Z-RLRGG-aminoluciferin luminescence, 60 min | inhibition, % at 12.5 µM | shares compounds with SENP7 inh;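 active = mean inhibition across replicates above about 50%, limit read from the data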
# SENP6 conf: confirmation of human SENP6 protease inhibitors | inhibition, % at 12.5 µM | actives 58% (n = 6,200) | shares compounds with SENP7 inh | recombinant SENP6, Z-RLRGG-aminoluciferin luminescence
# SENP7 confirm: confirmation of human SENP7 protease inhibitors; inhibition, % at 12.5 µM; shares compounds with SENP7 inh; AID 488917; recombinant SENP7, Z-RLRGG-aminoluciferin luminescence, 40 min; actives 69% (n = 6,200)
# Casp3 select: selectivity test for SENP inhibitors: human caspase-3 inhibition; shares compounds with SENP7 inh; purified caspase-3, Z-DEVD-aminoluciferin luminescence, 60 min; inhibition, % at 12.5 µM; actives 60% (n = 6,200);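 active = mean inhibition above about 50%, limit read from the data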;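 note: plate controls were enzyme with DMSO for no effect and wells without caspase-3 for full effect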
# Target sequence (P42574 28-227 limits assumed): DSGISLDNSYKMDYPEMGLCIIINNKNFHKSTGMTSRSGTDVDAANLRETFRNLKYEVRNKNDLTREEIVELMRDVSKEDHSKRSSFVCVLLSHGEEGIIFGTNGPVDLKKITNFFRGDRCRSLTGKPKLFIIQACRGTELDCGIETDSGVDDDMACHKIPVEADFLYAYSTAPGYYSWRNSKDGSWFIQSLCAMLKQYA
# SENP luc ctr: counter-screen for SENP inhibitors: luminescence interference; shares compounds with SENP7 inh; Pre-incubated SENP8/Z-RLRGG-aminoluciferin, luciferase luminescence interference; inhibition, % at 12.5 µM; actives 39% (n = 6,200); AID 488919;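 active = mean inhibition above about 50% when retested at one dose, limit read from the data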;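 note: plate controls were DMSO wells with completed reaction for no effect and substrate without enzyme for full effect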
# Active calls of the source: *; i = inactive; . = no result given.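 Rule for the calls, unless noted: active = mean inhibition above about 50% in the one-dose retest (limit read from the data); inactive = the rest.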
SMILES,SENP7 inh,SENP8 block-1,TRAIL sens C8,PPC-1+TRAIL kill,SENP8 block-2,SENP6 inh,SENP8 conf,SENP6 conf,SENP7 confirm,Casp3 select,SENP luc ctr
COc1ccc(S(=O)(=O)N(C)CC(=O)Nc2ccc(C(N)=O)cc2)cc1OC,-1.4,2.4,-11.0,24.9,6.1,2.2,.,.,.,.,.
Cc1ccc(OS(=O)(=O)c2ccc(N3C(=O)CCC3=O)cc2)cc1,2.9,1.6,2.8,.,14.6,-9.8,.,.,.,.,.
COc1ccc(Cl)cc1-c1nc(SCC(=O)NCC2CCCO2)n[nH]1 (stereo unspecified),-11.5,-9.0,2.2,.,2.3,-20.7,.,.,.,.,.
Cc1cc(C)c(C)c(S(=O)(=O)NCC(=O)Nc2ccccc2F)c1C,0.7,-8.0,7.5,.,14.3,-10.6,.,.,.,.,.
CCCC[C@@H]1Cc2[nH][nH]c(=O)c2[C@H](c2cccc3ccccc23)O1,.,.,-6.6,.,9.0,.,.,.,.,.,.
CCCCC1CCC(C(=O)N(CCOC)c2c(N)n(CCCC)c(=O)[nH]c2=O)CC1 (stereo unspecified),11.2,-7.8,-9.5,.,7.2,3.4,.,.,.,.,.
CN(c1ccc(C(=O)Nc2ccc3c(c2)OCO3)cc1)S(C)(=O)=O,78.9*,54.6*,8.7,29.6,29.2,81.6*,42.1,41.5,74.1*,73.4*,48.5
COc1ccc(N=Cc2nc(-c3ccccc3)oc2OC(=O)c2ccccc2)cc1,56.1*,11.1,39.1,26.0,3.6,54.1*,9.3,7.1,8.2,62.2*,4.8
Brc1ccc(/C=N/Nc2nc3ccccc3o2)cc1,55.4*,8.8,2.2,.,-32.7,22.9,21.6,17.7,32.4,25.9,41.3
C(=N\Nc1ccccn1)/c1cccnc1,-12.3,-21.9,0.1,.,5.4,-15.0,.,.,.,.,.
O=C(Nc1ccc2c(c1)OCO2)c1ccc(Br)s1,78.3*,59.9*,40.6,34.1,11.8,74.1*,71.6*,66.9*,91.5*,65.4*,70.8*
O=C(COC(=O)c1cc(S(=O)(=O)N2CCCC2)ccc1O)NCCc1ccccc1,-8.2,-9.4,-11.8,.,i,-18.7,.,.,.,.,.
COc1cccc(-c2nnc(NC(=O)c3cccs3)s2)c1,7.7,6.9,28.5,40.4,-405.5,32.4,.,.,.,.,.
COc1ccc2c(c1)Cc1sc(NC(=O)c3cccs3)nc1-2,94.3*,96.1*,-0.4,13.9,14.7,91.8*,67.3*,75.0*,99.3*,77.3*,29.1
CCOc1ccc(NC(=O)c2ccccn2)cc1,92.3*,81.3*,90.6*,87.3*,6.1,91.4*,91.6*,91.9*,100.0*,95.6*,89.1*
COc1cccc(C(C[N+](=O)[O-])c2c(C)[nH]n(-c3ccccc3)c2=O)c1 (stereo unspecified),85.4*,64.6*,-6.2,.,72.9*,82.9*,8.2,8.2,1.6,-3.0,-2.3
CCOC(=O)c1sc(NC(=O)Nc2ccccc2Cl)cc1C,99.1*,94.6*,77.0*,62.6*,-40.9,94.8*,94.9*,96.3*,99.6*,88.7*,42.6
O=C(N1CCOCC1)N1CCN(c2nc(-c3ccccc3)cs2)CC1,-6.4,-4.2,-16.0,7.0,16.6,-8.9,.,.,.,.,.
CCCNC(=O)NC(=O)CN1C(=O)NC(C)(c2ccc3ccccc3c2)C1=O (stereo unspecified),-1.3,-4.5,3.2,.,5.1,-8.7,.,.,.,.,.
c1ccc2c(C3=NNC(=NC4CC4)SC3)c[nH]c2c1,29.8,36.4,33.8,18.9,-7.2,62.6*,48.4,45.3,80.9*,80.5*,66.9*
Cc1ccccc1-c1nc2cc(N)ccc2o1,74.2*,59.9*,40.1,44.7,-264.2,71.6*,9.1,8.6,-3.0,0.3,0.9
